Here are results for five compounds from PubChem BioAssay.

Assay [1] can be described thus: compounds binding Alexa647 anti-His antibody – biochemical, small-molecule microarray, 635 nm fluorescence, artefact control for SMM control protein annotation, primary screen (AID 1128).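 Further: score merges feature fluorescence with signal-to-noise for each printed compound spot.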 Conditions: higher = more signal.
For assay [2], the system named is Human papillomavirus type 1a E7 protein (residues 1-88). The experiment in a line: HPV1a E7 small-molecule binders, primary screen, biochemical, small-molecule microarray, residues 1-88, 635 nm (AID 1129). Conditions: small-molecule microarray binding, fluorescence 635 nm; higher = more signal.
For assay [3], the target named is Focal adhesion kinase 1 (Homo sapiens) (UniProt Q05397). The experiment in a line: PTK2 protein binding on printed compound slides – biochemical, small-molecule microarray, 635/667 nm fluorescence, BSA, DTT, primary screen (AID 1130).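 Further: composite of spot emission at 667 nm and signal to noise over triplicate slides.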 Conditions: 635 nm fluorescence, higher = more signal.
Assay [4] deals with Fibrinogen (Alexa647-labelled). Nature of the assay: Alexa647-fibrinogen binding to printed small molecules – biochemical, small-molecule microarray, 635/667 nm fluorescence, artefact control for SMM control-protein annotation, profiling panel (AID 1131).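 Further: z-score merges 667 nm fluorescence with per-spot signal-to-noise over triplicate slides.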 Conditions: fibrinogen-A647 binding fluorescence, higher = more signal.
Assay [5] deals with Follistatin (Homo sapiens) (UniProt P19883). The experiment in a line: FST protein binding to printed compounds – biochemical, small-molecule microarray, 635/667 nm fluorescence, primary screen (AID 1132). Conditions: 635 nm fluorescence, higher = more signal.
For assay [6], the target named is Fibroblast growth factor 2 (Homo sapiens) (UniProt P09038). The experiment in a line: basic fibroblast growth factor binding to printed compounds – biochemical, small-molecule microarray, 635/667 nm fluorescence, primary screen (AID 1133). Conditions: FGF2, fluorescence 635/667, higher = more signal.
Assay [7] in a line: JC-1 mitochondrial potential readout, lung cancer cells – cell-based, A549, JC-1 fluorescence, basal, 24 h, 100 nL, profiling panel (AID 1138).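 Further: A549 lung adenocarcinoma cells under basal conditions with no added stimulus; test concentration not given here.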 Conditions: higher = more signal.
The subject of assay [8] is Lefty1. The experiment in a line: Lefty1 protein binding to printed compounds – biochemical, small-molecule microarray, 635/667 nm fluorescence, primary screen (AID 1139). Conditions: fluorescence 635/667, higher = more signal.
For assay [9], the system named is wheat germ agglutinin (Triticum aestivum), Alexa647-labelled. Nature of the assay: Alexa647-WGA lectin binding to printed small molecules – biochemical, small-molecule microarray, 635/667 nm fluorescence, artefact control for SMM control-protein annotation, profiling panel (AID 1140).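 Further: score merges 667 nm feature emission with signal to noise over triplicate slides.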 Conditions: WGA-A647 binding, 635 nm fluorescence, higher = more signal.
In assay [10] the target is Luciferin 4-monooxygenase (Photinus pyralis) (UniProt P08659). Nature of the assay: inhibition of purified Photinus pyralis luciferase – biochemical, luminescence, purified enzyme, 2006 set, primary screen (AID 1141).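 Further: cell-free assay with purified firefly luciferase at 100 ng per well in PBS; test concentration not given here.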 Conditions: purified firefly luciferase, SteadyGlo luminescence, 30 min; higher = more signal, called active from +8 up or from −8 down.
For assay [11], the system named is Wnt5a (protein binding on small-molecule microarray). The experiment in a line: small molecules binding Wnt5a protein – biophysical, small-molecule microarray, 635/667 nm fluorescence, primary screen (AID 1142).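 Further: fluorescence read at 667 nm with signal to noise per printed feature.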 Conditions: 635 nm fluorescence, higher = more signal.
Assay [12] is described as follows: ATP-based viability of Huh7 replicon cells – cell-based, CellTiter-Glo luminescence, basal, 48 h, cytotoxicity control for HCV replication inhibitor project, primary screen (AID 1143).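 Further: Huh7 hepatoma cells carrying a hepatitis C replication reporter with no stimulus; test concentration not given here.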 Conditions: higher = more signal, called active from +8 up or from −8 down. In general terms: Replicon systems follow genome replication, usually without infectious particles.
The nature of assay [13]: Pseudomonas biofilm growth suppression – PAO1 strain, BacTiter-Glo luminescence, LB-PBS, primary screen (AID 1144). Conditions: P. aeruginosa PAO1 biofilm, 12 h, higher = more signal.
Assay [14] is described as follows: basal CRE-LacZ reporter activity in PC12 – cell-based, unstimulated, primary screen (AID 1145). Conditions: no forskolin, luminescence, 4.5 h, higher = more signal, called active from +8 up or from −8 down.
The nature of assay [15]: forskolin-driven CRE-LacZ activity in PC12 – cell-based, CRE-LacZ reporter, forskolin-stimulated, primary screen (AID 1146).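 Further: PC12 cells with 6xCRE LacZ reporter stimulated by forskolin 10 µM; beta-galactosidase reporter signal reflecting CREB driven transcription.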 Conditions: luminescence, 4.5 h, higher = more signal, called active from +8 up or from −8 down.
For assay [16], the target named is Streptavidin (Streptomyces avidinii) (UniProt P22629). Nature of the assay: compounds binding control protein streptavidin – biophysical, small-molecule microarray, 635/667 nm fluorescence, artefact control for SMM compound annotation, primary screen (AID 1147).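 Further: signal reflects streptavidin binding to arrayed compounds as a control protein.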 Conditions: higher = more signal.
A short description of assay [17]: probe aInhba binding on compound microarray – biochemical, small-molecule microarray, 635/667 nm fluorescence, primary screen (AID 1148).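 Further: score merges 667nm spot fluorescence with signal-to-noise for antibody binding to printed compounds.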 Conditions: higher = more signal.
Assay [18] deals with Torsin-1A (Homo sapiens) (UniProt O14656). Nature of the assay: TOR1A wild-type binding on microarray – cell lysate, small-molecule microarray, lysate, 635/667 nm, primary screen (AID 1149). Conditions: COS7 hTOR1A-WT lysate, 635 nm fluorescence, higher = more signal.
For assay [19] the target is unchanged. Nature of the assay: torsin A mutant lysate binding on microarrays – cell lysate, small-molecule microarray, COS7 lysate, 635/667 nm fluorescence, primary screen (AID 1150).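 Further: score pools 667 nm emission and signal to noise measuring lysate protein binding.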 Conditions: COS7 hTOR1A mutant lysate, 635 nm fluorescence, higher = more signal.
Assay [20] has as its system Sonic hedgehog protein (Shh). The experiment in a line: Sonic hedgehog microarray binding compounds – biochemical, small-molecule microarray, 635/667 nm fluorescence, primary screen (AID 1151).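 Further: Shh protein binding to compounds spotted on small-molecule microarray slides; score combines spot fluorescence intensity with signal-to-noise across triplicate slides.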 Conditions: 635 nm fluorescence, higher = more signal.

The source made the active and inactive calls. Unless noted, how the calls were made is not given here.

Chain of Focal adhesion kinase 1 (Homo sapiens) (Q05397 whole entry, looked up): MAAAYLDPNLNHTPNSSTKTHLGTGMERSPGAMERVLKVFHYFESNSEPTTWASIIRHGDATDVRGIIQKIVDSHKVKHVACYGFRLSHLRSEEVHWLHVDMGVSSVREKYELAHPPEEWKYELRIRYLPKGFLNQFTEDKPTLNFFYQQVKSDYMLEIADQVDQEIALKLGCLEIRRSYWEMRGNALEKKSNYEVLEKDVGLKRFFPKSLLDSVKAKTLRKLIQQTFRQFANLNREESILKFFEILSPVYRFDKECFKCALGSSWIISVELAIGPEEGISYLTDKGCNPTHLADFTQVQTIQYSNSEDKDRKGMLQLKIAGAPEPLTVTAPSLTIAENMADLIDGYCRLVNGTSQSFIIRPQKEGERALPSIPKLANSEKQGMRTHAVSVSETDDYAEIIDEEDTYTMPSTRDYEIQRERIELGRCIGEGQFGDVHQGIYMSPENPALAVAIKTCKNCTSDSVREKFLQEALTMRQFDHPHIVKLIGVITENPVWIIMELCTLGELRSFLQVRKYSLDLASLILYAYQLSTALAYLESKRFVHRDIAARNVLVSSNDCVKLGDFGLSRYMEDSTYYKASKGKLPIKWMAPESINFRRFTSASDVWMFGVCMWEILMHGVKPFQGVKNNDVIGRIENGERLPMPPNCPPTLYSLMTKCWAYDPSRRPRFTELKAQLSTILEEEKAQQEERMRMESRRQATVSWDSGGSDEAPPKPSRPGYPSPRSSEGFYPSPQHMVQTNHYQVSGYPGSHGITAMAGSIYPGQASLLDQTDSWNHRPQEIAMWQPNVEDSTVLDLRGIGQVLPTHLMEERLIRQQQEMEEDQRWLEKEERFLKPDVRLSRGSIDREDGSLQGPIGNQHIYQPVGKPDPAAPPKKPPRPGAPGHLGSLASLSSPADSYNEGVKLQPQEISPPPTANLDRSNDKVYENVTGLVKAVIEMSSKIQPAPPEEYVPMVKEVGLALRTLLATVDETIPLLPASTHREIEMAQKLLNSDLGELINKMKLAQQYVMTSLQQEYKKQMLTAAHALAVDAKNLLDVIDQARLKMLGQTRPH
Chain of Torsin-1A (Homo sapiens) (O14656 whole entry, looked up): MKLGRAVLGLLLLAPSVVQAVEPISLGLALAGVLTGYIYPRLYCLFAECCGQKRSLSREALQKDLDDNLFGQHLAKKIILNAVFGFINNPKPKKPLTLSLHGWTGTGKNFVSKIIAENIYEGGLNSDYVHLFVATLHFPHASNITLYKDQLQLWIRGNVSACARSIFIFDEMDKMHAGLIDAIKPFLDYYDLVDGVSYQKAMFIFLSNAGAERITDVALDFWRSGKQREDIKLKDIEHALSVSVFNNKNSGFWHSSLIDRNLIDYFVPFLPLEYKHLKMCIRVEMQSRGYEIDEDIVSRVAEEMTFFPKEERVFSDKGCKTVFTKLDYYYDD
Chain of Streptavidin (Streptomyces avidinii) (P22629 whole entry, looked up): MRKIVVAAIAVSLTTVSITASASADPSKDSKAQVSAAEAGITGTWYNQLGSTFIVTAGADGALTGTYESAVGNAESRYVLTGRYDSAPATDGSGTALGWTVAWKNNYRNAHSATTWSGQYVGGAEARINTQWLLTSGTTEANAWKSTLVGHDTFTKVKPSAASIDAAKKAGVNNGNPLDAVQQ
Chain of Luciferin 4-monooxygenase (Photinus pyralis) (P08659 whole entry, looked up): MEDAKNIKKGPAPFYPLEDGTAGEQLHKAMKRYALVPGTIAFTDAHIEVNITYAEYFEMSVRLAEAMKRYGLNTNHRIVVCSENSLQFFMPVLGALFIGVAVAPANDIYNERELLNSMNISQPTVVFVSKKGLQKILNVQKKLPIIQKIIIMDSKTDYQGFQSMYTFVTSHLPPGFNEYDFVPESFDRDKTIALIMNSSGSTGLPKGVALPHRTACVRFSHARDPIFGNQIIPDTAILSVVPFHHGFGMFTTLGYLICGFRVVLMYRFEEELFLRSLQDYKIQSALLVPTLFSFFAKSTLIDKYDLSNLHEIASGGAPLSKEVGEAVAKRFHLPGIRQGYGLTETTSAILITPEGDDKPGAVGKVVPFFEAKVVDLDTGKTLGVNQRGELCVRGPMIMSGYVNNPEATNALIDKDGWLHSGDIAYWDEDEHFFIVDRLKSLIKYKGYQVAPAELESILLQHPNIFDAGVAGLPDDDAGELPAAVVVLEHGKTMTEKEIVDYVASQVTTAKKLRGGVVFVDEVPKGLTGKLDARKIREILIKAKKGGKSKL
Chain of Follistatin (Homo sapiens) (P19883 whole entry, looked up): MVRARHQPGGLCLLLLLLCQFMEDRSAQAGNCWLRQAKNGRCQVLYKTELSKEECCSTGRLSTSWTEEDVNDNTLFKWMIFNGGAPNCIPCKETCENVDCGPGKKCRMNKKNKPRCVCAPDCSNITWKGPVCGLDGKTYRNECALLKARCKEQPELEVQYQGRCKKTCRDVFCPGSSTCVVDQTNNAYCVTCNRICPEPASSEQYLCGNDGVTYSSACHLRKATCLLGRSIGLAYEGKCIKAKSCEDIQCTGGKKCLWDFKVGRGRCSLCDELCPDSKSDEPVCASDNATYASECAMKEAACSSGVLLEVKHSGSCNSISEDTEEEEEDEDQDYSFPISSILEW
Chain of Fibroblast growth factor 2 (Homo sapiens) (P09038 whole entry, looked up): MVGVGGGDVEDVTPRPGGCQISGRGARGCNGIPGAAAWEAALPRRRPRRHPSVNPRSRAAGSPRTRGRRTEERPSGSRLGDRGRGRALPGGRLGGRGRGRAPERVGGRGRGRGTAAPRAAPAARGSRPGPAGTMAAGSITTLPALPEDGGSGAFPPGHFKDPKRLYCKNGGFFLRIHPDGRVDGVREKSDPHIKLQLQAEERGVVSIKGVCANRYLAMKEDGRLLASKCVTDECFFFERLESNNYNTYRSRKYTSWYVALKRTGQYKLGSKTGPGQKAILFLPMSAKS

For `COc1ccc(-c2cc3c(c(-c4ccccc4)n2)[Si](C(C)C)(C(C)C)O[C@H]3c2ccccc2)cn1`, the composite z-score was -0.614 in assay [1]; 0.438 in [2]; -0.142 in [3]; 0.0413 in assay [4]; 0.758 in assay [5]; 0.343 in assay [6]. Besides, the composite z-score in assay [8] is 0.506; in assay [9], -0.0707; in [11] it was 0.436; in [16], -0.207; in assay [17] it was -0.0403; in [18], 0.363. Also, the composite z-score in [19] is -0.0308; in assay [20] it was 0.82. Moreover, the z-score is 0.136 in assay [7]; 0.167 (inactive) in assay [10]; 0.0834 (inactive) in assay [12]; 0.0798 (inactive) in assay [13]; 0.0035 (inactive) in assay [14]; 0.411 (inactive) in assay [15].

Take `CC(=O)NCCCC[C@@H]1NC(=O)[C@H]2C[C@@H](C(=O)NCCCCCCN(C)C)[C@@H](c3ccc(O)cc3)N2C1=O`: the composite z-score in assay [1] is 3.14; in assay [2] it was 1.25; in assay [3], 0.554; in assay [4], 0.793; in assay [5] it was 1.34; in [6], 0.903. The composite z-score in [8] came out at 1.55; in [9] it was 1.29; in [11], 0.124; in assay [16], 1.36; in assay [17] it was 1.12; in assay [18] it was 1.6. Further, the figures for the composite z-score in assay [19] and in [20] were 1.21 and 1.79, respectively. For the same compound, the z-score is -1.26 in assay [7]; 0.0866 (inactive) in [10]; -0.0718 (inactive) in assay [12]; -0.181 (inactive) in assay [13]; 0.281 (inactive) in assay [14]; 0.403 (inactive) in [15].

As to `NC(=O)NCC#Cc1ccc2c(c1)[C@]1(C(=O)N2)[C@H](c2ccccc2OCCO)N2[C@H](c3ccccc3)[C@H](c3ccccc3)OC(=O)[C@H]2[C@@H]1C(=O)N1CCN(c2ncccn2)CC1`, the composite z-score came to 0.997 in [1]; 1.19 in assay [2]; 0.695 in assay [3]; 0.814 in assay [4]; 1.08 in assay [5]; 1.03 in [6]. Moreover, the composite z-score was 0.347 in assay [8]; 0.438 in assay [9]; -0.186 in [11]; 0.182 in [16]; -0.0762 in assay [17]; 0.0759 in assay [18]. The composite z-score was found to be 0.272 in assay [19] and 0.831 in [20]. The z-score in assay [7] was -0.77; in assay [10], -0.538 (inactive); in [12], -4.21 (inactive); in [13], -0.681 (inactive); in assay [14], -0.0515 (inactive); in assay [15], 0.889 (inactive).

Turning to `C#CCNC(/C=C/c1ccccc1)CO` (stereo not given), the composite z-score was 0.638 in [1]; 0.355 in assay [2]; -0.0492 in assay [3]; 0.269 in assay [4]; 0.362 in assay [5]; 0.106 in [6]. Also, the composite z-score in assay [8] is 0.394; in assay [9], -0.0687; in [11], -0.0285; in assay [16], -0.114; in assay [17] it was -0.0846; in assay [18], 0.304. Further, the composite z-score in assay [19] is 0.443; in [20] it was 0.448. The z-score in [7] is -1.07; in assay [10] it was 0.835 (inactive); in assay [12], 0.171 (inactive); in [13] it was -0.558 (inactive); in assay [14] it was -0.237 (inactive); in assay [15], 1.39 (inactive).

As to `O=C1O[C@H](c2ccccc2)[C@H](c2ccccc2)N2[C@H]1[C@@H](C(=O)Nc1nc3ccccc3s1)[C@]1(C(=O)Nc3ccc(C#CC4=CCCCC4)cc31)[C@H]2c1ccccc1OCCO`, the composite z-score in assay [1] turned out to be 0.485; in [2], 1.15; in assay [3], 0.66; in assay [4], 0.797; in assay [5] it was 0.968; in [6], 1.2. Also, the composite z-score in [8] is 0.966; in assay [9], -0.17; in assay [11] it was 0.266; in [16], 0.841; in assay [17], 0.0649; in assay [18], 0.552. The composite z-score in assay [19] came out at 0.0083; in [20], 1.63. The z-score in [7] was -2.27; in assay [10] it was -1.01 (inactive); in assay [12], -4.26 (inactive); in assay [13], 0.331 (inactive); in assay [14], 0.619 (inactive); in assay [15] it was -0.0292 (inactive).
